# From ChEMBL document CHEMBL1961873, “Compounds: GSK PKIS; Assays: Nanosyn kinase panel” (2012)
# Key:
# [1] = target: Fibroblast growth factor receptor 4 (Homo sapiens) (UniProt P22455); conditions: at 1 µM;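 note: reported figure is the averaged percent inhibition of FGFR4, from the GSK PKIS kinase screening panel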
# [2] = target: Tyrosine-protein kinase Fgr (Homo sapiens) (UniProt P09769); conditions: at 0.1 µM
# [3] = target: Tyrosine-protein kinase Fgr (Homo sapiens) (UniProt P09769); conditions: at 1 µM
# [4] = target: Vascular endothelial growth factor receptor 1 (Homo sapiens) (UniProt P17948); conditions: at 0.1 µM
# [5] = target: Vascular endothelial growth factor receptor 1 (Homo sapiens) (UniProt P17948); conditions: at 1 µM
# [6] = target: Receptor-type tyrosine-protein kinase FLT3 (Homo sapiens) (UniProt P36888); conditions: at 0.1 µM
# [7] = target: Receptor-type tyrosine-protein kinase FLT3 (Homo sapiens) (UniProt P36888); conditions: at 1 µM
# [8] = tested on: T1, Receptor-type tyrosine-protein kinase FLT3 (Homo sapiens), P36888 [D835Y]; conditions: at 0.1 µM
# T1 sequence (whole entry): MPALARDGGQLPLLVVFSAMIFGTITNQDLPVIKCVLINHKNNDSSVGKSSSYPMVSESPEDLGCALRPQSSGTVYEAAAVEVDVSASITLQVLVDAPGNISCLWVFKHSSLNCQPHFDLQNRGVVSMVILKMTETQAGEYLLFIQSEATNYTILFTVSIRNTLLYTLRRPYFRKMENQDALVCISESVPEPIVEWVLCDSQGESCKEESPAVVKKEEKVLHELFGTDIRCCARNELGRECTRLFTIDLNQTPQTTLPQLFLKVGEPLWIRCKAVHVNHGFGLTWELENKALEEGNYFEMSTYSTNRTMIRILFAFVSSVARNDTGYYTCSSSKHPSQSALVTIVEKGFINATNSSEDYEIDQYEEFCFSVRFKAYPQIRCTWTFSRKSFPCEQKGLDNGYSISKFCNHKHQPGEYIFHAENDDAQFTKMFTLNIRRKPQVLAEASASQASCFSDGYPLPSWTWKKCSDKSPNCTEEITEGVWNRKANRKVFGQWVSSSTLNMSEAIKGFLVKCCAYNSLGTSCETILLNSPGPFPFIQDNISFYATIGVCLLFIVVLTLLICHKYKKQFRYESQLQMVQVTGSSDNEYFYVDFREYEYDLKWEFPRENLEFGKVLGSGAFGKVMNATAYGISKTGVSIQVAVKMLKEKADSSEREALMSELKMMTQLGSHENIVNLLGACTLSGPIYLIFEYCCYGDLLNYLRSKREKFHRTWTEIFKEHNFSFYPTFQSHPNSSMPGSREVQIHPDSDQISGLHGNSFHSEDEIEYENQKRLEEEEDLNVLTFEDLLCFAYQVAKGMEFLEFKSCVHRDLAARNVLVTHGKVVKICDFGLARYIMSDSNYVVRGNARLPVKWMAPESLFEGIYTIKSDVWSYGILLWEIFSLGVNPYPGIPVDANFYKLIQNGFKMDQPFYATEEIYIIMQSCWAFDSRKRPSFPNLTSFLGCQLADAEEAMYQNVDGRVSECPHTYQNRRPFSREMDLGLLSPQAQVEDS
# [9] = target: Non-receptor tyrosine-protein kinase TYK2 (Homo sapiens) (UniProt P29597); conditions: at 1 µM;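 note: values are mean percent inhibition of TYK2 kinase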
# [10] = target: T2, Tyrosine-protein kinase receptor TYRO3 (Homo sapiens) (UniProt Q06418); conditions: at 0.1 µM
# T2 sequence (whole entry): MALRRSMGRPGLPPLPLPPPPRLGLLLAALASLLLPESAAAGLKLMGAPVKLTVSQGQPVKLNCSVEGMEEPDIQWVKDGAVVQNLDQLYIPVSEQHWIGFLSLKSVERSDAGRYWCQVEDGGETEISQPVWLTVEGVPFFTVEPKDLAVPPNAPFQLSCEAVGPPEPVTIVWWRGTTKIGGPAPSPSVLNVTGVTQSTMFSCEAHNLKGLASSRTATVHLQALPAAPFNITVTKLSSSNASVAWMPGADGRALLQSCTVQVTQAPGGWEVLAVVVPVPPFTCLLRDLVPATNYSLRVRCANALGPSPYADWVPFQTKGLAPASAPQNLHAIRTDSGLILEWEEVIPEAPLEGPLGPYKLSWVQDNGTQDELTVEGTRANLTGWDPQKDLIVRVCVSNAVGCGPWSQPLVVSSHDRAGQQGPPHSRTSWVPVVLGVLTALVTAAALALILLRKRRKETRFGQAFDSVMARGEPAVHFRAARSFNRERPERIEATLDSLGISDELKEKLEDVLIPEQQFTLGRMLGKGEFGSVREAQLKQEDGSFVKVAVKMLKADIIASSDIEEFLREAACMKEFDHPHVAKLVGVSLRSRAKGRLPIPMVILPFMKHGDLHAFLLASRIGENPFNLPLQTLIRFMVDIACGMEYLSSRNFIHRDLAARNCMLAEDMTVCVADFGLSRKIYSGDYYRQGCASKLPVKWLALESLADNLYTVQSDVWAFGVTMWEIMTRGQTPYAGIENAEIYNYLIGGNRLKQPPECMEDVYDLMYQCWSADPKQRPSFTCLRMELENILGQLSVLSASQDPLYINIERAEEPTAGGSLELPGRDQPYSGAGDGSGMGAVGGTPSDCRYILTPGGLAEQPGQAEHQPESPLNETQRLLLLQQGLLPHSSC
# [11] = target: T2, Tyrosine-protein kinase receptor TYRO3 (Homo sapiens); conditions: at 1 µM
# [12] = target: Tyrosine-protein kinase Yes (Homo sapiens) (UniProt P07947); conditions: at 0.1 µM
# [13] = target: Tyrosine-protein kinase Yes (Homo sapiens) (UniProt P07947); conditions: at 1 µM
# [14] = target: T3, Tyrosine-protein kinase ZAP-70 (Homo sapiens) (UniProt P43403); conditions: at 0.1 µM
# T3 sequence (whole entry): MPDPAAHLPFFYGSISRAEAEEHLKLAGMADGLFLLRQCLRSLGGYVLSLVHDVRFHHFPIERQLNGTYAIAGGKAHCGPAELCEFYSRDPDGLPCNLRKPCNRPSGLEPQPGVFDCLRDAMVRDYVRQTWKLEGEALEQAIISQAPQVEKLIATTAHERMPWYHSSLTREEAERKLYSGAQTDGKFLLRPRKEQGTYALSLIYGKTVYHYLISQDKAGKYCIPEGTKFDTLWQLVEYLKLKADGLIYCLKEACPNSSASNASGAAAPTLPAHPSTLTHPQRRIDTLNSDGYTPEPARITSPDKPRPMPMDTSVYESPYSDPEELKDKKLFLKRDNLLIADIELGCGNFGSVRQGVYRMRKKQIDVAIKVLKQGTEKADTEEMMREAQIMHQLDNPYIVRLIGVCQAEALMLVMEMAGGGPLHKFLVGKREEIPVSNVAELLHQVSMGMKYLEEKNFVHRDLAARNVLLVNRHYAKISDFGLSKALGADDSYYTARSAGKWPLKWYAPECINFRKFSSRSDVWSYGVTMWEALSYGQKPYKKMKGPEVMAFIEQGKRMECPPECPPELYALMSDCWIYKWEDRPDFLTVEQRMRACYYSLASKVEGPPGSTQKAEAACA
# [15] = target: T3, Tyrosine-protein kinase ZAP-70 (Homo sapiens); conditions: at 1 µM
# [16] = target: Serine/threonine-protein kinase B-raf (Homo sapiens) (UniProt P15056); conditions: at 0.1 µM
# [17] = target: Serine/threonine-protein kinase B-raf (Homo sapiens) (UniProt P15056); conditions: at 1 µM
# [18] = tested on: Serine/threonine-protein kinase B-raf (Homo sapiens), P15056 [V600E]; conditions: at 0.1 µM
# [19] = tested on: Serine/threonine-protein kinase B-raf (Homo sapiens), P15056 [V600E]; conditions: at 1 µM
# [20] = target: RAF proto-oncogene serine/threonine-protein kinase (Homo sapiens) (UniProt P04049); conditions: at 0.1 µM;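 note: values are mean CRAF kinase inhibition from profiling of the GSK Published Kinase Inhibitor Set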
# Chain of RAF proto-oncogene serine/threonine-protein kinase (Homo sapiens) (P04049 whole entry): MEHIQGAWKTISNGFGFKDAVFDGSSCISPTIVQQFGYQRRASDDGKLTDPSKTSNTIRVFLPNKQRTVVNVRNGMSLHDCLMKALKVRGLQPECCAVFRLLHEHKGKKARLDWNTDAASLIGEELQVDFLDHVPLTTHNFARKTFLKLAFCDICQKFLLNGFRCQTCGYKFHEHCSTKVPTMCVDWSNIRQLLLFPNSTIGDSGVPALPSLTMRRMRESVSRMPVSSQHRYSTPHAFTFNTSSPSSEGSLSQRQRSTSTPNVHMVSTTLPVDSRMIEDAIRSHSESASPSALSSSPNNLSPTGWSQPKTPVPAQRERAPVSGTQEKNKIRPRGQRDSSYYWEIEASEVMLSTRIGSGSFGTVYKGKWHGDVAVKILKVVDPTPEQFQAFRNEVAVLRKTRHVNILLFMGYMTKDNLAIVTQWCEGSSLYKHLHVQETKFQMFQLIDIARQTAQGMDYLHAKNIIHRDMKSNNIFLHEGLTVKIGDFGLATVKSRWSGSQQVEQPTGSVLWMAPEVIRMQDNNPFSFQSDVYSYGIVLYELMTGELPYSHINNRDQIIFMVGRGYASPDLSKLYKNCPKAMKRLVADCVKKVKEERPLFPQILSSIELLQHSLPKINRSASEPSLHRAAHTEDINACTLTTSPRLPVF
# Chain of Non-receptor tyrosine-protein kinase TYK2 (Homo sapiens) (P29597 whole entry): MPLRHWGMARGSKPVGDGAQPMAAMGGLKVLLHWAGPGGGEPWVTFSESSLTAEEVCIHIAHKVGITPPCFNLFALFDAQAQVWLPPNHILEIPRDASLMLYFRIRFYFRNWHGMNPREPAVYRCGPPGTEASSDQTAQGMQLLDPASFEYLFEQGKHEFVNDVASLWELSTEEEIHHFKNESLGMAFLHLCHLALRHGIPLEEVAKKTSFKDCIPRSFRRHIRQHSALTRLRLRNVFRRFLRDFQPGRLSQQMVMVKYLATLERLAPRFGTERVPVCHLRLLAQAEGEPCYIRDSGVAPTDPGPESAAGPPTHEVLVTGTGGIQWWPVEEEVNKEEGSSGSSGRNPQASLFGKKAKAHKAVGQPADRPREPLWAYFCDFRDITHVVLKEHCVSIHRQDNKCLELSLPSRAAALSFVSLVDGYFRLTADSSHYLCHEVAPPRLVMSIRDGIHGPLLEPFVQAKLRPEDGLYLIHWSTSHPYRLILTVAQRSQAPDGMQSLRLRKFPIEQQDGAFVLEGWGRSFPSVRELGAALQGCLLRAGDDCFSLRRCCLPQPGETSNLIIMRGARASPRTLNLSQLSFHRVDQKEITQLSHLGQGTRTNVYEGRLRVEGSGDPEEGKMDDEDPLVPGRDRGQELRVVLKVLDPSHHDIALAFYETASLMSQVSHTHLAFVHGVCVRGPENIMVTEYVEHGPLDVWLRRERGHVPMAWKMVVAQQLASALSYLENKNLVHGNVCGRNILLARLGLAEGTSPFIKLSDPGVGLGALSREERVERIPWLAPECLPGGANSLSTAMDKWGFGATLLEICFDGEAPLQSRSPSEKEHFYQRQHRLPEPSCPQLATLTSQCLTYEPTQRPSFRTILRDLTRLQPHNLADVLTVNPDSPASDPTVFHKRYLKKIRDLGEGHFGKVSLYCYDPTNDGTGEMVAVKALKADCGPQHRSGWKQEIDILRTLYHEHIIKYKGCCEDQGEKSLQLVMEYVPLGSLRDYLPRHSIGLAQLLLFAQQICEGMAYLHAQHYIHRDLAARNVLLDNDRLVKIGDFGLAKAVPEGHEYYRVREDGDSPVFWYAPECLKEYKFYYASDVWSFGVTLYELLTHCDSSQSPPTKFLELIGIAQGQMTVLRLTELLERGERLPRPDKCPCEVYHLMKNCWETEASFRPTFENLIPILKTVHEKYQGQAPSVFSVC
# Chain of Tyrosine-protein kinase Yes (Homo sapiens) (P07947 2-543 limits assumed): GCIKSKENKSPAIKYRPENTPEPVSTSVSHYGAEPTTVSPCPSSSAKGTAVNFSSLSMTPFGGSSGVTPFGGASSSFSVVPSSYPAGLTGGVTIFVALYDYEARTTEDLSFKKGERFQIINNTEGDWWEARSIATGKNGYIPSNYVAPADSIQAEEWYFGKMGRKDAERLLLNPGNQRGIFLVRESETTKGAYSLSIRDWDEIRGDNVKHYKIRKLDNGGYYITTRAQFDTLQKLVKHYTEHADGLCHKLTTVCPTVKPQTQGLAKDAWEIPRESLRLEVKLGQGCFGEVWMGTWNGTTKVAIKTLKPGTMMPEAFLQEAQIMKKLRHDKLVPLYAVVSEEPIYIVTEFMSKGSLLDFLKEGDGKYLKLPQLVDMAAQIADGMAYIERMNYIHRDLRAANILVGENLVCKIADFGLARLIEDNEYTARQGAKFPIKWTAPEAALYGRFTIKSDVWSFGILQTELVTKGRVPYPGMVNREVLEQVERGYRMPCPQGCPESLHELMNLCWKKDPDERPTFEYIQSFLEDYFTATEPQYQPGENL
# Chain of Serine/threonine-protein kinase B-raf (Homo sapiens), P15056 [V600E] (P15056 whole entry V600E): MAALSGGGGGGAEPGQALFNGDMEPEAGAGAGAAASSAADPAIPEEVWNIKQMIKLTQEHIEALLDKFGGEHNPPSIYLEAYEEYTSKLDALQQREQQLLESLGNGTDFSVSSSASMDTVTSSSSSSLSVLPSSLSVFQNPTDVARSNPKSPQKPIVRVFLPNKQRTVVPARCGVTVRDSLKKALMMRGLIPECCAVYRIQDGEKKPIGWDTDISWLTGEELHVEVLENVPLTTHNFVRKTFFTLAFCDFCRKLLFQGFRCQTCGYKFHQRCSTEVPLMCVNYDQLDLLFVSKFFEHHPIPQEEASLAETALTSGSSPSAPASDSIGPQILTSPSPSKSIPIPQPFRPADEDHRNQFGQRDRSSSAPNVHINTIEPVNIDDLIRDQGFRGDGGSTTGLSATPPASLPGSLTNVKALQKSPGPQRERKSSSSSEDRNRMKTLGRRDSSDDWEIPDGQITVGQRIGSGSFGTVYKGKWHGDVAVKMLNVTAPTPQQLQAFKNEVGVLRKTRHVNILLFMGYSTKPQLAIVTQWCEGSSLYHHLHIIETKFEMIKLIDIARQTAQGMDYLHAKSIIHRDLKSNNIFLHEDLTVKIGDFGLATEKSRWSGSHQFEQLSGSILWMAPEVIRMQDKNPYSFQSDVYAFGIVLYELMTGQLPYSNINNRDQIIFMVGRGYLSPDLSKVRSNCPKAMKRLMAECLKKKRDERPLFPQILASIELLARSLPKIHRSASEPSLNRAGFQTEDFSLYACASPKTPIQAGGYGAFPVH
# Chain of Vascular endothelial growth factor receptor 1 (Homo sapiens) (P17948 whole entry): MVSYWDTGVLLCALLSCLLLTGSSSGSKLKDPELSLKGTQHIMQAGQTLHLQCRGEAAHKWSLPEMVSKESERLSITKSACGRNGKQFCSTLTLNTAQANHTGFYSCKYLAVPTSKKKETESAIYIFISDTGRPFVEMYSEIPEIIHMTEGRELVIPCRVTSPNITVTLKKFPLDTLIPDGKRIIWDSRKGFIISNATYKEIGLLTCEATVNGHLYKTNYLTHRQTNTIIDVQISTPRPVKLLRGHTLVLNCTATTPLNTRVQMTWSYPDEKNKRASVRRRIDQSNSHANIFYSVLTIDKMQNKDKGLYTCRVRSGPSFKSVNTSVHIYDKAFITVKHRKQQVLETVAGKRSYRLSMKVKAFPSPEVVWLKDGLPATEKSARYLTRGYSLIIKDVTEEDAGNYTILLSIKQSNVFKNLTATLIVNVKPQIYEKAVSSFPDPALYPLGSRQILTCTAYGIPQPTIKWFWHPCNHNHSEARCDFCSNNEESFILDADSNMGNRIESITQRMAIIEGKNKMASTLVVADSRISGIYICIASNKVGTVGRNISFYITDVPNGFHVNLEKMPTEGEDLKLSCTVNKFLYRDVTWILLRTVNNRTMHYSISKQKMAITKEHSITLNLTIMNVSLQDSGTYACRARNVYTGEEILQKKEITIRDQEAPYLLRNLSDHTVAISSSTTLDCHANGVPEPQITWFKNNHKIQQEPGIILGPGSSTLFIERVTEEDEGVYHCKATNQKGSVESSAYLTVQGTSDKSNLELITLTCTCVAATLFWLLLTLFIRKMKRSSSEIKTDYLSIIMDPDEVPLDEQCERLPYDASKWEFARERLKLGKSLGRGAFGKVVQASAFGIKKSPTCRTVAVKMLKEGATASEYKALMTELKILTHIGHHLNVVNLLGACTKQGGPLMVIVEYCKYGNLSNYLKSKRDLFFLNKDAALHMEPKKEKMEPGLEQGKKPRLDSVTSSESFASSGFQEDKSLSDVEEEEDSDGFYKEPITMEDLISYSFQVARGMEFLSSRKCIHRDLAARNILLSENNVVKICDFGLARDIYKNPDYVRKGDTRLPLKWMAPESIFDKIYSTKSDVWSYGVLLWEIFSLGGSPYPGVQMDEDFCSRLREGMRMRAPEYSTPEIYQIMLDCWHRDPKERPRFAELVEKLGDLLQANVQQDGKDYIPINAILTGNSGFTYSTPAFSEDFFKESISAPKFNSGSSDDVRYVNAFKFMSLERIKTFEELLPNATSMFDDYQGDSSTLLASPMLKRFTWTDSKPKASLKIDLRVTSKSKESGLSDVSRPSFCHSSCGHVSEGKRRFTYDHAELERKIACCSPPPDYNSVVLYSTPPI
# Chain of Tyrosine-protein kinase Fgr (Homo sapiens) (P09769 2-529 limits assumed): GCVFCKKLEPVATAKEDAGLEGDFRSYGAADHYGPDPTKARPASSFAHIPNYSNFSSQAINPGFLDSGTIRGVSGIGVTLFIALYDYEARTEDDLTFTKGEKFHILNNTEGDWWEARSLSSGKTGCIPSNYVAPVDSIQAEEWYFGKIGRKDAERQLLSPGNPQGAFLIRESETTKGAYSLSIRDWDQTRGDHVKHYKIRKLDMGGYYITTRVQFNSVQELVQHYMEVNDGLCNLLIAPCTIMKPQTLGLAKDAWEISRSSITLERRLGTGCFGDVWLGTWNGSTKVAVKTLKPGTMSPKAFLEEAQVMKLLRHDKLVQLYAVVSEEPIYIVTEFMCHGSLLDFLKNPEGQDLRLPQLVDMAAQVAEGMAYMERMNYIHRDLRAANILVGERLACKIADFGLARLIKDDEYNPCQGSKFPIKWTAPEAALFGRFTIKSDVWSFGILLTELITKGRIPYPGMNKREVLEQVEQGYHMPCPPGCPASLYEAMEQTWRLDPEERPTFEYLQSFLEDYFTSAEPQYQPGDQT
# Chain of Serine/threonine-protein kinase B-raf (Homo sapiens) (P15056 whole entry): as the sequence (P15056 whole entry V600E) above, with E600V counted along it
SMILES,inhibition [1] [%],inhibition [2] [%],inhibition [3] [%],inhibition [4] [%],inhibition [5] [%],inhibition [6] [%],inhibition [7] [%],inhibition [8] [%],inhibition [9] [%],inhibition [10] [%],inhibition [11] [%],inhibition [12] [%],inhibition [13] [%],inhibition [14] [%],inhibition [15] [%],inhibition [16] [%],inhibition [17] [%],inhibition [18] [%],inhibition [19] [%],inhibition [20] [%]
CS(=O)(=O)Nc1ccc(N/C=C2\C(=O)Nc3ccccc32)cc1,5.07,1.13,15,4.31,20.8,18.4,74.1,18.7,9.24,-2.18,6.06,-1.31,10.4,-3.14,-2.93,-2.74,-2.55,-3.06,-2.04,-5.04
CCCN1CCC(Oc2cc(Nc3nc(Nc4cccc(F)c4C(N)=O)c4cc[nH]c4n3)c(OC)cc2Cl)CC1,1.48,0.61,4.19,-0.02,2.7,0.23,2.55,-3.12,0.45,-0.27,1.14,1.16,1.57,-1.5,0.24,2.31,24.1,1.35,23.7,-1.14
NS(=O)(=O)c1cccc(-c2ccc3c(NC(=O)C4CC4)n[nH]c3c2)c1,-0.5,-1.55,-0.19,-1.03,-0.85,0.61,-0.59,-3.17,1.94,-0.52,15.4,-2.48,6.25,-1.92,-0.84,-1.67,-2.14,-2.01,-2.08,-7.61
CCn1c(-c2nonc2N)nc2c(C#CC(C)(C)O)nc(OC[C@@H](N)c3ccccc3)cc21,0.19,5,10.2,5.16,33.9,-0.98,-0.75,-1.79,0.35,-0.52,0.45,0.68,0.4,-0.65,-0.38,-0.61,3.45,-0.86,3.32,-1.41
CCc1cccc(NC(=O)Nc2ccc(Oc3ccc4nc(NC(=O)OC)[nH]c4c3)cc2)c1,-0.63,5.68,5.18,36.4,43.8,37.4,48,1.59,-2.46,10.6,21.4,0.83,-1.93,0.4,-1.32,9.12,12.2,9.23,13.8,-5.43
CC1=C(C(=O)Nc2ccc3[nH]ncc3c2)C(c2ccc(Cl)c(Cl)c2)CC(=O)N1 (stereo not given),8.43,1.97,6.08,0.2,2.26,1.43,1.54,-2.38,3.29,1.69,1.34,4.16,20,0.71,2.3,5.79,31.6,6.48,31.4,4.61
CCCN1CCC=C(c2ccc(Nc3nc(Nc4ccccc4C(N)=O)c4cc[nH]c4n3)c(C)c2)C1,1.82,-0.56,4.71,-0.55,5.76,6.74,9.96,3.17,-1.46,0.75,9.79,1.14,5.4,5.54,27.4,8.31,33.4,7.56,28.2,5.61
COc1cc2ncn(-c3cc(O[C@H](C)c4ccccc4Cl)c(C(N)=O)s3)c2cc1OC,8.7,8.54,17.3,4.8,26.2,6.07,24.8,5.85,-0.12,7.57,37.6,4.24,17.8,2.5,7.57,4.31,3.59,4.51,3.77,1.34
COC(=O)Nc1nc2cc(Oc3ccc(NC(=O)Nc4cccc(C(=O)O)c4)cc3)ccc2[nH]1,-1.22,3.78,6.34,3.38,8.22,1.16,5.75,3.31,-0.42,0.5,3.17,0,2.43,-4.68,-4.2,-0.5,-1.69,-0.53,-0.73,-0.09
c1cnn2ncc(-c3ccnc(Nc4ccc5c(c4)OCCO5)n3)c2c1,4.77,4.29,14.5,8.17,20.5,29.5,75.7,9.31,12.8,5.88,25,6.25,18.3,0.79,9.39,9.37,33.3,8.24,31,-0.29
CN1CCC(C(=O)Nc2n[nH]c3nnc(-c4ccccc4)cc23)CC1,-0.57,5.18,4.46,0.44,2.94,2.28,1.88,-4.39,-0.97,2.36,5.28,3.36,3.47,4.09,5.43,7.26,7.83,8.27,7.58,16.6
CCn1c(-c2nonc2N)nc2cncc(C(=O)N3CC[C@H](N)C3)c21,0.42,3.4,1.29,-0.71,4.67,1.58,1.11,-5.73,-0.04,4.09,6.78,1.84,5.96,-1.89,-1.69,6.39,7.03,7.1,6.82,12.6
CCn1c(-c2nonc2N)nc2ccncc21,-0.3,0.66,1.16,0.15,-0.38,3.16,1.23,-3.67,-0.83,-0.29,-0.39,1.81,-1.91,7.67,3.68,2.92,2.33,1.64,3.84,6.58
